In PubChem BioAssay (Tox21):
Inconclusive results are not listed. A call without a number means that no potency is given here. Active and inactive are the calls of the source. Unless noted, calls follow the shape of the dose curve; as a rule, active = well fitted curve in the direction sought with a large enough effect in the repeat runs; inconclusive = weak or mixed curves; inactive = no such curve, though single readings can be large; an effect the other way counts as inactive or inconclusive.

Columns and labels:
[1] = qHTS assay to identify small molecule antagonists of the glucocorticoid receptor (GR) signaling pathway - cell viability counter screen (AID 720693); settings: GR-bla HeLa viability, CellTiter-Glo luminescence, 18 h, with 5 nM dexamethasone present; series mostly up to 58.5 µM; also: nearly all actives have a fitted effect of over 55% in size
[2] = qHTS assay for identifying genotoxic compounds that show differential cytotoxicity against isogenic chicken DT40 cell lines with known DNA damage response pathways - wild type cell line (AID 743012); settings: DT40 wild type chicken cells viability, CellTiter-Glo, 40 h; series mostly up to 68.4 µM; also: nearly all actives have a fitted effect of over 60% in size; also: potency is read from the fitted curve at half-maximal effect
Procedure, shortened: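 Cytotoxicity in repair-proficient parental chicken DT40 cells serves as the comparator for Rad54/Ku70- and Rev3-deficient lines. Cells were exposed to compounds for 40 h at 37 C/5% CO2, and ATP-based luminescence (CellTiter-Glo) measured viability.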

[3] = qHTS assay for identifying genotoxic compounds that show differential cytotoxicity against isogenic chicken DT40 cell lines with known DNA damage response pathways - Rev3 mutant cell line (AID 743014); settings: chicken DT40 Rev3-/- viability, CellTiter-Glo, 40 h; series mostly up to 68.4 µM; also: nearly all actives have a fitted effect of over 55% in size; also: potency is read from the fitted curve at half-maximal effect
[4] = qHTS assay to identify small molecule antagonists of the androgen receptor (AR) signaling pathway - cell viability counter screen (AID 743033; also: nearly all actives have a fitted effect of over 45% in size); settings: AR-bla HEK293 viability, CellTiter-Glo luminescence, 16 h; series mostly up to 58.5 µM
[5] = target: Androgen receptor (Homo sapiens) (UniProt P10275); assay: qHTS assay to identify small molecule antagonists of the androgen receptor (AR) signaling pathway (AID 743035; active = well fitted inhibition curve with a large enough effect in the signal ratio in the repeat runs, not every such curve was filed as active; the % refers to the signal ratio); settings: HEK293 AR-UAS-bla, R1881-stimulated, beta-lactamase FRET, 16 h; series mostly up to 58.5 µM
Procedure, shortened: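 Steps: seed AR-UAS-bla GripTite HEK293 cells, incubate 4 h at 37C; pin in test compound, then add agonist R1881; incubate 16 h at 37C; add LiveBLAzer B/G FRET substrate, 2 h at room temperature; read fluorescence.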

[6] = target: Androgen receptor (Homo sapiens) (UniProt P10275); assay: qHTS assay to identify small molecule agonists of the androgen receptor (AR) signaling pathway (AID 743036; active = well fitted activation curve with a large enough effect in the signal ratio in the repeat runs, with a control signal flat, not every such curve was filed as active; the % refers to the signal ratio); settings: HEK293 AR-UAS-bla GripTite, beta-lactamase FRET ratio, 16 h; series mostly up to 62.4 µM
Procedure, shortened: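 Following a 4 h settling period, AR-UAS-bla HEK293 cells were dosed with compounds for 16 h at 37C. A 2 h room-temperature incubation with LiveBLAzer B/G FRET substrate preceded the fluorescence measurement.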

[7] = target: Androgen receptor (Homo sapiens) (UniProt P10275); assay: qHTS assay to identify small molecule agonists of the androgen receptor (AR) signaling pathway using the MDA cell line (AID 743040; also: nearly all actives have a fitted effect of over 20% in size); settings: MDA-kb2 AR-luc cells, MMTV luciferase, 16 h; series mostly up to 70.3 µM
Procedure, shortened: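 Testing was done with the MDA-kb2 AR-luc line, a human breast carcinoma stably transfected with MMTV-luciferase containing AR and GR response elements. Cells were exposed 16 h at 37C before ONE-Glo luminescence detection.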

[8] = qHTS assay to identify small molecule antagonists of the androgen receptor (AR) signaling pathway using the MDA cell line - cell viability counter screen (AID 743041; also: nearly all actives have a fitted effect of over 45% in size); settings: MDA-kb2 viability, CellTiter-Fluor, 16 h, cells co-treated with R1881 androgen agonist; series mostly up to 70.3 µM
Procedure, shortened: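 Compound exposure lasted 16 h at 37C in MDA-kb2 AR-luc cells stimulated with R1881. Protease-based CellTiter-Fluor reagent was applied for the final 30 min and fluorescence measured.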

[9] = target: Androgen receptor (Homo sapiens) (UniProt P10275); assay: qHTS assay to identify small molecule antagonists of the androgen receptor (AR) signaling pathway using the MDA cell line (AID 743042; also: nearly all actives have a fitted effect of over 55% in size); settings: MDA-kb2 AR-luc, MMTV luciferase, R1881 antagonist, 16 h; series mostly up to 70.3 µM
Procedure, shortened: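 MDA-kb2 breast carcinoma cells carrying MMTV-luciferase (AR/GR responsive) were co-treated with compounds and the agonist R1881 for 16 h at 37C. Inhibition read as ONE-Glo luminescence; CellTiter-Fluor fluorescence measured in parallel for cytotoxicity.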

[10] = qHTS assay to identify small molecule antagonists of the thyroid receptor (TR) signaling pathway - cell viability counter screen (AID 743064); settings: GH3.TRE-Luc viability, CellTiter-Fluor, 24 h; series mostly up to 70.3 µM; also: nearly all actives have a fitted effect of over 50% in size; also: potency is read from the fitted curve at half-maximal effect
Procedure, shortened: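 CellTiter-Fluor readout, 30 min at 37 °C/5% CO2, following 23.5 h incubation of GH3.TRE-Luc cells with test compound and 1 nM T3 (final).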

[11] = qHTS assay to identify small molecule antagonists of the thyroid receptor (TR) signaling pathway (AID 743065); settings: GH3.TRE-Luc, T3-stimulated luciferase inhibition, 23.5 h; series mostly up to 70.3 µM; also: nearly all actives have a fitted effect of over 55% in size; also: potency is read from the fitted curve at half-maximal effect
Procedure, shortened: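 GH3.TRE-Luc rat pituitary cells (two TREs driving luciferase) were dosed with compound, then stimulated with 1 nM T3 (final) for 23.5 h at 37 C. ONE-Glo luminescence was the read-out, with CellTiter-Fluor fluorescence as the cytotoxicity counter-screen.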

[12] = tested on: thyroid hormone receptor (rat, GH3 cells); assay: qHTS assay to identify small molecule agonists of the thyroid receptor (TR) signaling pathway (AID 743066; calls by dose curve); settings: GH3.TRE-Luc cells, TR agonist luciferase, 24 h; series mostly up to 83.9 µM
[13] = target: Estrogen receptor (Homo sapiens) (UniProt P03372); assay: qHTS assay to identify small molecule antagonists of the estrogen receptor alpha (ER-alpha) signaling pathway (AID 743069; active = well fitted curve in the direction sought with a large enough effect in the signal ratio in the repeat runs, not every such curve was filed as active; the % refers to the signal ratio); settings: HEK293 ER-alpha-UAS-bla, beta-lactamase ratio, antagonist mode; series mostly up to 69.4 µM
Procedure, shortened: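 In this cell-based reporter format, GripTite HEK293 cells harbouring ER-alpha-UAS-bla were grown overnight with 2% charcoal-stripped FBS, dosed with DMSO-dissolved compounds, then challenged with 17beta-estradiol. After 18 hr at 37C, beta-lactamase activity was detected by FRET fluorescence.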

[14] = qHTS assay to identify small molecule antagonists of the estrogen receptor alpha (ER-alpha) signaling pathway - cell viability counter screen (AID 743074; calls by dose curve; also: nearly all actives have a fitted effect of over 45% in size); settings: ERalpha-bla HEK293 viability, CellTiter-Glo luminescence, 18 h; series mostly up to 69.4 µM
[15] = target: Estrogen receptor (Homo sapiens) (UniProt P03372); assay: qHTS assay to identify small molecule agonists of the estrogen receptor alpha (ER-alpha) signaling pathway (AID 743075; calls by dose curve); settings: HEK293 ER-alpha-UAS-bla, beta-lactamase FRET ratio, 18 h; series mostly up to 70.1 µM
[16] = target: Estrogen receptor (Homo sapiens) (UniProt P03372); assay: qHTS assay to identify small molecule agonists of the estrogen receptor alpha (ER-alpha) signaling pathway using the BG1 cell line (AID 743079); settings: BG1Luc4E2 cells, ERE-luciferase agonist, 22 h; series mostly up to 70.3 µM; also: nearly all actives have a fitted effect of over 20% in size
[17] = qHTS assay to identify small molecule antagonists of the estrogen receptor alpha (ER-alpha) signaling pathway using the BG1 cell line (AID 743080; calls by dose curve; also: nearly all actives have a fitted effect of over 25% in size); settings: BG1Luc4E2 ERE-luciferase antagonist mode, luminescence; series mostly up to 70.3 µM
Procedure, shortened: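 Antagonist mode: compounds in DMSO were pinned onto BG1-Luc-4E2 cells alongside 17beta-estradiol agonist, incubated 21.5 h, and ERE-driven luciferase measured with ONE-Glo. Cytotoxicity was multiplexed using CellTiter-Fluor fluorescence.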

[18] = qHTS assay to identify small molecule antagonists of the estrogen receptor alpha (ER-alpha) signaling pathway using the BG1 cell line - cell viability counter screen (AID 743081); settings: BG1Luc4E2 viability, CellTiter-Fluor, 22 h; series mostly up to 70.3 µM;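 also: compound given together with 17beta-estradiol as the ER stimulus; nearly all actives have a fitted effect of over 45% in size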
Aromatase (Homo sapiens) = Aromatase (Homo sapiens) (UniProt P11511); assay: qHTS assay to identify aromatase inhibitors (AID 743083); settings: MCF-7 aro ERE, testosterone-driven ERE luciferase, 24 h; series mostly up to 70.3 µM; also: nearly all actives have a fitted effect of over 55% in size
[19] = qHTS assay for identifying genotoxic compounds that show differential cytotoxicity against isogenic chicken DT40 cell lines with known DNA damage response pathways - Rad54/Ku70 mutant cell line (AID 743015); settings: DT40 Rad54/Ku70 mutant viability, CellTiter-Glo, 40 h; series mostly up to 66.8 µM; also: nearly all actives have a fitted effect of over 60% in size

Sequence of Androgen receptor (Homo sapiens) (P10275 whole entry, looked up): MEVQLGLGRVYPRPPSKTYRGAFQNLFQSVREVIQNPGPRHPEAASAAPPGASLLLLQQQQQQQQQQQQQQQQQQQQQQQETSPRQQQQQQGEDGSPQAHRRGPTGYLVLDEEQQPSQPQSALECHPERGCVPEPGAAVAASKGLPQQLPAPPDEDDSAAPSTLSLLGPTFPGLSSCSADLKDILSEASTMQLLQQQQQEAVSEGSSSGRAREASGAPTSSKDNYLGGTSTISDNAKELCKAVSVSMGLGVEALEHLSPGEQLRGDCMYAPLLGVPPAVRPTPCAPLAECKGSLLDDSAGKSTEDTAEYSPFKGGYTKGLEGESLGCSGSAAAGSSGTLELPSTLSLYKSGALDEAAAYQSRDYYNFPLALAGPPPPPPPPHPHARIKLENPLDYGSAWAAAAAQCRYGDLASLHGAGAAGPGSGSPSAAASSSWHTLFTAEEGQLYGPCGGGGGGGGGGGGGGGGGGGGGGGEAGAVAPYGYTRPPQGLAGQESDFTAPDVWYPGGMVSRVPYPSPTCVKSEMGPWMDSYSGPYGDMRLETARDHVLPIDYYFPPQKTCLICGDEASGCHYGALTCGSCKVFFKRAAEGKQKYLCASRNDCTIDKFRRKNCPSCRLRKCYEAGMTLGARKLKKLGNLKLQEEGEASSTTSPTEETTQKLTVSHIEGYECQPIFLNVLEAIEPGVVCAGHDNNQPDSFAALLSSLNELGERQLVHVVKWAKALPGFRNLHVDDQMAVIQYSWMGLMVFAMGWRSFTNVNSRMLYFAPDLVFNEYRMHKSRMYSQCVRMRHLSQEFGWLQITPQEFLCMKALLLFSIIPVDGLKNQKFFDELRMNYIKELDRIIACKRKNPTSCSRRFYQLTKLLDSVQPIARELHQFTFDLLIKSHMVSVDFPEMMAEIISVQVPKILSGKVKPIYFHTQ
Sequence of Estrogen receptor (Homo sapiens) (P03372 whole entry, looked up): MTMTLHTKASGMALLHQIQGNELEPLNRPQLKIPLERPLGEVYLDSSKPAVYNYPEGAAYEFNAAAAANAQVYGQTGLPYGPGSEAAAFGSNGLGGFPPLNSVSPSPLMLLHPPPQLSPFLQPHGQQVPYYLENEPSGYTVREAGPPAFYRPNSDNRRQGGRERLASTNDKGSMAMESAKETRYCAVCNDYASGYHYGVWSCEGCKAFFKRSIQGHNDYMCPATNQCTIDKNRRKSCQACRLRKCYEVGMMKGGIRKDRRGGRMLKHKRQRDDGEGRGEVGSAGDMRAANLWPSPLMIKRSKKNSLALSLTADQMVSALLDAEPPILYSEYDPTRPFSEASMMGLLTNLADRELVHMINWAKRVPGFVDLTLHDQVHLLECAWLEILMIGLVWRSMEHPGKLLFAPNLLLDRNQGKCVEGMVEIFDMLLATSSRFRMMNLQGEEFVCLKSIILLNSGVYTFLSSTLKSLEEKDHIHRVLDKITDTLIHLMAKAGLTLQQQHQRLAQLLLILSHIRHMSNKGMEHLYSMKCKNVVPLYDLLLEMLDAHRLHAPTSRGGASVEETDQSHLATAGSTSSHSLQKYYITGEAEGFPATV
Sequence of Aromatase (Homo sapiens) (P11511 whole entry, looked up): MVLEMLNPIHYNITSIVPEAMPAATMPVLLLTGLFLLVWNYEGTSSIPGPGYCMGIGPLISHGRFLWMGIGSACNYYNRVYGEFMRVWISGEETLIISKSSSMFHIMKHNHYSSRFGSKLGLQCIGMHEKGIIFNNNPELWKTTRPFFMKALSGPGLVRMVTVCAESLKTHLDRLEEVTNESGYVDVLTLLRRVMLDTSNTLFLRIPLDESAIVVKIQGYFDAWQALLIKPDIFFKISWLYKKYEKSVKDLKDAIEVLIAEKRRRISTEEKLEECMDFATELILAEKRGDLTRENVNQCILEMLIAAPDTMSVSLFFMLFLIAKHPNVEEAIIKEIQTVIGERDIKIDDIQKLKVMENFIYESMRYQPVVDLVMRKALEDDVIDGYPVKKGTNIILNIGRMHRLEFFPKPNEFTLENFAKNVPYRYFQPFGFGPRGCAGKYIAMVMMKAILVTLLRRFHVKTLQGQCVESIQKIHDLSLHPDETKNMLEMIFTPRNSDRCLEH

Row | Structure (SMILES) | outcome [1] | Potency [2] | Potency [3] | outcome [4] | Potency [5] | outcome [6] | Potency [7] | Potency [8] | outcome [9] | Potency [10] | Potency [11] | outcome [12] | Potency [13] | Potency [14] | outcome [15] | Potency [16] | outcome [17] | Potency [18] | Potency (Aromatase (Homo sapiens)) | Potency [19]
1 | Cc1cc(S(=O)(=O)O)c(N)cc1Cl | inactive | inactive | inactive | inactive | inactive | inactive | inactive | inactive | inactive | inactive | inactive | inactive | inactive | inactive | inactive | inactive | inactive | inactive | inactive | 
2 | CCCCCCCCOC(=O)CCCCCCCCC(=O)OCCCCCCCC | inactive | 68.6 µM (active) | 17.2 µM (active) | inactive |  |  |  | inactive |  | inactive | inactive | inactive | inactive | inactive | inactive | inactive | inactive | inactive | inactive | 
3 | CCCCNCCCC | inactive | inactive | inactive | inactive |  |  |  | inactive |  | inactive | inactive | inactive |  | inactive |  |  |  | inactive | inactive | 
4 | CCN[C@H]1CN(CCCOC)S(=O)(=O)c2sc(S(N)(=O)=O)cc21 | inactive | inactive |  | inactive |  |  |  | inactive |  | inactive | inactive | inactive | inactive | inactive | inactive | inactive | inactive | inactive | inactive | inactive
5 | FC(F)(F)C(Cl)(Cl)Cl | inactive | inactive | inactive | inactive |  |  |  | inactive |  | inactive | inactive | inactive | inactive | inactive | inactive | inactive | inactive | inactive | inactive | 
6 | CCCCNc1ccc(C(=O)OCCN(CC)CC)cc1 | inactive | 2.37 µM (active) | 1.68 µM (active) | inactive |  |  |  | inactive |  |  |  | inactive | inactive |  | inactive | inactive | inactive |  | inactive | 
7 | CCCCCCCCCC/C=C/C#N | inactive | inactive |  | inactive |  |  |  | inactive |  | inactive | inactive | inactive | inactive | inactive | inactive | inactive | inactive | inactive | inactive | inactive
8 | FC(F)(F)c1ccccc1 | inactive | inactive | inactive | inactive |  |  |  | inactive |  | inactive | inactive | inactive | inactive |  | inactive | inactive | inactive | inactive | inactive | 
9 | CN1CCN(C2=Nc3cc(F)ccc3Cc3ccccc32)CC1 | inactive | 11.9 µM (active) | 8.41 µM (active) | inactive | inactive | inactive | inactive | inactive | inactive | 11.9 µM (active) | 13.3 µM (active) | inactive | inactive | inactive | inactive |  | inactive | inactive | inactive | 
10 | Cc1ccc(C=O)s1 | inactive | inactive | inactive | inactive |  |  |  | inactive |  |  | inactive | inactive |  | inactive |  |  |  | inactive | inactive | 
11 | CC(C)O | inactive | inactive |  | inactive |  |  |  | inactive |  | inactive | inactive | inactive | inactive | inactive | inactive | inactive | inactive | inactive | inactive | inactive
12 | OCCN1CCN(CCO)CC1 | inactive | inactive |  | inactive |  |  |  | inactive |  | inactive | inactive | inactive |  | inactive |  |  |  | inactive | inactive | inactive
13 | CCOC(=O)C(Br)c1ccccc1 (centres undefined) | inactive | inactive |  | inactive |  |  |  | inactive |  | inactive | inactive | inactive | inactive | inactive | inactive | inactive | inactive | inactive | inactive | inactive
14 | CCCCCCCCCCCCOCCOS(=O)(=O)O | inactive | inactive | inactive | inactive |  |  |  | inactive |  |  | 68.6 µM (active) | inactive |  | inactive | inactive |  | inactive | inactive | inactive | 
15 | CC(=O)N(CC(O)CN(C(C)=O)c1c(I)c(C(=O)NCC(O)CO)c(I)c(C(=O)NCC(O)CO)c1I)c1c(I)c(C(=O)NCC(O)CO)c(I)c(C(=O)NCC(O)CO)c1I (centres undefined) | inactive | inactive | inactive |  |  |  |  | inactive |  |  | inactive | inactive | inactive | inactive | inactive | inactive | inactive | inactive | inactive | 
16 | COc1cc(C)ccc1C(C)C | inactive | inactive |  | inactive |  |  |  | inactive |  | inactive | inactive | inactive | inactive | inactive | inactive | inactive | inactive |  | inactive | 
17 | CCCCCCC | inactive | inactive |  | inactive |  |  |  | inactive |  | inactive |  |  | inactive | inactive | inactive | inactive | inactive | inactive | inactive | inactive
18 | CC(C)CC(=O)OCc1ccccc1 | inactive | inactive |  | inactive |  |  |  | inactive |  | inactive | inactive | inactive | inactive | inactive | inactive | inactive | inactive | inactive | inactive | 
